Laboratory results taken from the supplement of paper PMC12636033.
± gives the standard deviation of the averaged measurements. In all, about 33,000 sequences were measured (“E-score (rank enrichment, -0.5 to 0.5)”: median about -0.0075, highest 2% from about 0.23 on). The sample holds the highest values, similar sequences and a random draw of the others, so the mix is not that of the screen.

What follows are sequences tested on WT Max(13-93) synthetic (M65Nle) (assay: PBM 8-mer E-score (E-score (rank enrichment, -0.5 to 0.5)); higher = stronger preferential binding).
Method: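 Protein binding microarray (universal PBM chip covering all 10-mers in fixed probe flanks) with chemically synthesized human Max(13-93) bHLH-LZ analogs (not full-length Max) bearing noncanonical residues (hArg, Tha, Aib, Nle at 65) and aromatic Cys staples. Read-out per 8-mer (and its reverse complement): E-score (rank-based enrichment, -0.5 to 0.5) and Z-score of median probe intensity.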

| Sequence | PBM 8-mer E-score |
| --- | --- |
| AAAACCTA | 0.259 ± 0.038 |
| AAGTATAC | 0.246 ± 0.014 |
| CGGAACAG | -0.184 ± 0.097 |
| AAACCCAT | 0.236 ± 0.013 |
| ATCCCTCC | 0.0287 ± 0.088 |
| AACGAGCG | -0.0104 ± 0.028 |
| ATGGGCTA | 0.0445 ± 0.068 |
| CACACAAA | 0.103 ± 0.13 |
| GCCCCGTA | -0.0782 ± 0.17 |
| ATGACACA | 0.236 ± 0.042 |
| GATCATAA | 0.156 ± 0.094 |
| GATAACCA | 0.24 ± 0.037 |
| ATTAATAA | 0.195 ± 0.023 |
| CACATAAC | 0.108 ± 0.067 |
| CCCATGTA | 0.0146 ± 0.049 |
| AGGGAATC | -0.0163 ± 0.031 |
| AATTATCC | 0.0573 ± 0.0067 |
| ATTAAACG | 0.255 ± 0.023 |
| TATGTTGA | 0.233 ± 0.0055 |
| AAATTATA | 0.237 ± 0.0041 |
| CCCTCCTC | -0.0364 ± 0.059 |
| ATAAAATC | 0.109 ± 0.055 |
| GGCAGATA | 0.116 ± 0.062 |
| CTTAATTC | 0.258 ± 0.0064 |
| GGCGTTTA | 0.0435 ± 0.017 |

| Sequence | PBM 8-mer E-score |
| --- | --- |
| AGTAAACA | 0.177 ± 0.012 |
| ATAAATAA | 0.157 ± 0.031 |
| GATTCCAC | -0.0239 ± 0.16 |
| AACGCGGA | -0.0101 ± 0.013 |
| CTCGTGCA | 0.134 ± 0.097 |
| AGGAGGAC | -0.0293 ± 0.04 |
| AGAGAGCG | -0.102 ± 0.039 |
| CGTTTTCA | 0.106 ± 0.036 |
| ATCTTAGG | -0.0691 ± 0.031 |
| TGGAGGAA | -0.0087 ± 0.04 |
| AACGGTAT | 0.0275 ± 0.051 |
| ACCATGGT | -0.00014 ± 0.21 |
| ACACGCGA | 0.157 ± 0.042 |
| ACCCCGTG | 0.0605 ± 0.035 |
| GGATAAAA | 0.116 ± 0.12 |
| TGATAAAA | 0.282 ± 0.056 |
| AACGCAGC | -0.1 ± 0.048 |
| AAATGTGT | 0.224 ± 0.085 |
| CATATTAA | 0.306 ± 0.014 |
| AGCTCGAT | -0.0955 ± 0.12 |
| ACGTATTA | 0.165 ± 0.11 |
| ACGCATGG | 0.243 ± 0.026 |
| AGATGTTG | -0.133 ± 0.11 |
| AGACGTGA | 0.103 ± 0.038 |
| ATCCTAAC | 0.133 ± 0.071 |

| Sequence | PBM 8-mer E-score |
| --- | --- |
| GAGCATAC | 0.00326 ± 0.079 |
| AAACAGTC | -0.0664 ± 0.047 |
| CAGAATAG | 0.0142 ± 0.048 |
| ATTAACAG | 0.0545 ± 0.024 |
| CACATATG | 0.185 ± 0.029 |
| ACATATCG | 0.0595 ± 0.028 |
| ATATTAGA | 0.172 ± 0.004 |
| CAAGGCCA | 0.0607 ± 0.0078 |
| GGTTAGGA | 0.0556 ± 0.043 |
| AGGTGACT | -0.0287 ± 0.06 |
| AATAATCA | 0.125 ± 0.0096 |
| AGGTGGGG | 0.0712 ± 0.15 |
| ACAAAAAT | 0.111 ± 0.084 |
| AGGTGGTG | 0.109 ± 0.09 |
| CACATCCG | -0.176 ± 0.045 |
| CTGTGGAC | 0.0601 ± 0.14 |
| AAACAGTT | 0.0134 ± 0.022 |
| ATCACATA | 0.175 ± 0.13 |
| AATGGAAG | 0.0617 ± 0.11 |
| AATGTATA | 0.211 ± 0.048 |
| CCGGCACG | -0.00989 ± 0.099 |
| CTATGACA | 0.0275 ± 0.077 |
| ACACGACA | 0.289 ± 0.1 |
| AACAGCCA | 0.0334 ± 0.032 |
| CTATATTA | 0.221 ± 0.015 |

| Sequence | PBM 8-mer E-score |
| --- | --- |
| GTATAAGA | 0.176 ± 0.037 |
| AGGTTTTG | 0.0094 ± 0.025 |
| CGCTGTCA | -0.225 ± 0.066 |
| GAGCATGA | 0.205 ± 0.03 |
| ACGGGATG | -0.083 ± 0.16 |
| ACGCGTGC | 0.244 ± 0.02 |
| CTAACGCA | 0.12 ± 0.0043 |
| ATAGACGG | 0.103 ± 0.018 |
| AGATAATC | -0.146 ± 0.023 |
| ACATTATA | 0.158 ± 0.0021 |
| GTCGGTCA | -0.151 ± 0.14 |
| CCATATGC | 0.112 ± 0.14 |
| ATCCACAT | 0.287 ± 0.022 |
| TCATATAA | 0.15 ± 0.064 |
| AAGCATGT | 0.277 ± 0.024 |
| GTGTATTA | 0.247 ± 0.035 |
| GAGCCGGC | -0.26 ± 0.041 |
| AGCTTCAA | 0.106 ± 0.021 |
| ACGTGAGA | 0.208 ± 0.0048 |
| GCGTGTGA | 0.201 ± 0.034 |
| TCATGCAA | 0.174 ± 0.02 |
| CGTGTGTA | 0.24 ± 0.067 |
| ACGTCGGA | -0.0798 ± 0.0092 |
| AGATGTAG | 0.0391 ± 0.11 |
| CGTTATCA | 0.044 ± 0.015 |

| Sequence | PBM 8-mer E-score |
| --- | --- |
| ATGTGGAC | 0.238 ± 0.018 |
| CTATGGTC | -0.0873 ± 0.11 |
| ATATGTTC | 0.179 ± 0.0093 |
| GCATGTTA | 0.266 ± 0.075 |
| GCATGGCC | 0.0853 ± 0.066 |
| AAGTGTAT | 0.149 ± 0.018 |
| GGTTATTA | 0.126 ± 0.0068 |
| CTTTCCAC | 0.196 ± 0.17 |
| AAGTGAGT | 0.0792 ± 0.0081 |
| CGTGCACA | 0.176 ± 0.0077 |
| GGATGCCC | -0.0856 ± 0.021 |
| GCTTTTTA | 0.237 ± 0.16 |
| ACGCACGA | 0.143 ± 0.032 |
| CTCGGCTC | -0.235 ± 0.028 |
| ATAATACA | 0.265 ± 0.036 |
| CACGTGGA | 0.4856 ± 0.0019 |
| AGCAAACC | 0.102 ± 0.14 |
| AACGTGTG | 0.178 ± 0.016 |
| CCATGTGC | 0.389 ± 0.0074 |
| CCTAAACG | -0.145 ± 0.043 |
| AAAATGAC | 0.174 ± 0.013 |
| CCGTGGGC | -0.129 ± 0.18 |
| CTGCGCAC | 0.0305 ± 0.029 |
| ACGTGGGC | 0.33 ± 0.012 |
| AGGGGGGG | -0.162 ± 0.1 |

| Sequence | PBM 8-mer E-score |
| --- | --- |
| ACAAGTGA | 0.0895 ± 0.13 |
| GAGATAAC | 0.104 ± 0.025 |
| ACGTGGCA | 0.33 ± 0.0069 |
| CGGAAAGC | -0.0958 ± 0.16 |
| GTAATCAC | -0.0619 ± 0.076 |
| AAATGCAT | 0.229 ± 0.035 |
| ATCTAAGG | 0.00267 ± 0.011 |
| CTTCGCTC | -0.143 ± 0.067 |
| TTGCTAAA | -0.0675 ± 0.037 |
| AAATACGT | 0.152 ± 0.043 |
| CCGTTTCG | -0.0232 ± 0.051 |
| CTACTAAC | 0.279 ± 0.095 |
| AACATAGT | 0.0321 ± 0.091 |
| CCAGCATA | 0.0104 ± 0.015 |
| AAGCTCAT | -0.131 ± 0.098 |
| CTCCCATA | -0.0036 ± 0.067 |
| CCACATGA | 0.24 ± 0.057 |
| CTTAATGA | 0.0202 ± 0.07 |
| GTCTTTAA | 0.0691 ± 0.12 |
| GCGTGTCC | 0.127 ± 0.037 |
| AATCATCT | -0.0255 ± 0.056 |
| CTTATGAA | 0.0318 ± 0.11 |
| CATCGTGG | -0.0807 ± 0.055 |
| AGCACTCC | 0.0118 ± 0.13 |
| CCGTGACA | 0.00228 ± 0.054 |

| Sequence | PBM 8-mer E-score |
| --- | --- |
| CGTACACC | 0.0276 ± 0.012 |
| CGGGTTGC | -0.0971 ± 0.064 |
| AACATAAT | 0.252 ± 0.011 |
| AAGACGAC | 0.0772 ± 0.12 |
| CCGTGCAC | 0.0618 ± 0.097 |
| TATATGAA | 0.15 ± 0.097 |
| CAGGACGG | -0.162 ± 0.092 |
| GAAGGTAC | -0.096 ± 0.22 |
| AGGTGTAT | 0.136 ± 0.019 |
| CTTAAGTA | 0.0679 ± 0.077 |
| ACAGCAGA | -0.0839 ± 0.019 |
| GTTTCCTA | 0.257 ± 0.11 |
| AATATACA | 0.246 ± 0.052 |
| AGAGTGAA | -0.133 ± 0.058 |
| AGTGCAGA | 0.0828 ± 0.16 |
| ACTACACA | 0.306 ± 0.067 |
| CGTTAACA | -0.00101 ± 0.057 |
| AATATGAC | 0.201 ± 0.057 |
| AGTGCCTG | -0.101 ± 0.011 |
| AACATAAG | 0.097 ± 0.013 |
| ACAACCCC | 0.257 ± 0.052 |
| GACCCGAA | -0.196 ± 0.14 |
